Measurements: PubChem BioAssay AID743019 (Broad Institute, 2013)
In all, about 1,000 compounds went through this assay and about 25 (2%) were called active.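 Rule for the calls: active = rising signal whose fitted curve reaches the 0.54 level within the top valid dose, showing a melting point (actives reach about 13 µM in these data); inactive = the rest, including activity in the opposite direction.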 The list is a sample of the results.

test: compound-only thermal shift signal without protein, dose response, artefact control for FGF22 binder project, biochemical, cherry-picked samples, RT-PCR instrument (AID 743019); conditions: compound-only SYPRO orange thermal shift counter-screen, no protein; at 38 µM (top of the series) unless noted; note: value is where the raw curve crosses a fixed level and not half-maximal

Structure (SMILES)	outcome
COc1cc([N+](=O)[O-])ccc1NC(=O)CN1CCCC1	inactive
C[C@H]1CN([C@@H](C)CO)C(=O)Cc2cc(NC(=O)Cc3cn(C)c4ccccc34)ccc2O[C@@H]1CN(C)Cc1ccccc1	inactive [at 42 µM]
Cc1ccc(S(=O)(=O)N(C)C[C@@H]2Oc3cc(C4=CCCC4)ccc3S(=O)(=O)N([C@@H](C)CO)C[C@@H]2C)cc1	inactive [at 42 µM]
O=C(NN1C(=O)C2C3C=CC(O3)C2C1=O)c1ccccc1 (stereo not given)	inactive
O=C(N[C@@H]1C=C[C@H](CC(=O)N2CCCCC2)O[C@H]1CO)c1cccc(F)c1	inactive
CCn1ccnc1CN(C)C(=O)c1ccc2nc(Cc3ccc(OC)cc3)oc2c1	inactive
C[C@@H]1CN([C@@H](C)CO)S(=O)(=O)c2ccc(-c3ccncc3)cc2O[C@@H]1CN(C)C(=O)Nc1ccc(F)cc1	inactive
O=C(N/N=C/c1ccc([N+](=O)[O-])cc1)c1c[nH]c2ccccc12	inactive
COc1ccccc1NC(=O)N1[C@H](C#N)[C@H](c2ccccc2)[C@H]1CO	inactive [at 42 µM]
O=C(NCCc1c[nH]c2ccccc12)C(=O)NCC1CCCO1 (stereo not given)	inactive
O=C(c1ccccc1F)N1CC(=O)N2[C@H](C1)[C@H](c1ccc(-c3ccc(F)cc3)cc1)[C@@H]2CO	inactive [at 42 µM]
CS(=O)(=O)c1ccc2nc(NC(=O)c3ccc(Cl)nc3)sc2c1	inactive
OC[C@H]1[C@H](c2ccc(-c3cccnc3)cc2)[C@H]2CN(Cc3ccccn3)CCCCN21	inactive
O=C(Nc1ccccc1F)N1[C@H](CO)[C@H]2c3ccccc3NC[C@H]21	inactive [at 42 µM]
NS(=O)(=O)c1cccc(NC(=O)COC(=O)c2cc([N+](=O)[O-])ccc2N2CCCC2)c1	inactive
Cc1ccc(NC(=O)Nc2cccnc2)cc1	inactive
O=C(N/N=C/c1ccc(Cl)c(Cl)c1)c1ccc2nc[nH]c2c1	inactive
Cc1ccc(S(=O)(=O)Nc2nc3ccccc3s2)cc1[N+](=O)[O-]	inactive
O=C(Nc1nnc(-c2ccccc2F)s1)c1ccccc1F	inactive
O=C(C[C@H]1CC[C@H]2[C@@H](COC[C@H](O)CN2S(=O)(=O)c2cccc(Cl)c2)O1)Nc1ccccc1	inactive [at 42 µM]
COCCN(C(=O)C(C)C)c1nnc(-c2ccc(C(C)(C)C)cc2)s1	inactive
C[C@H]1CN([C@@H](C)CO)S(=O)(=O)c2ccc(C3=CCCC3)cc2O[C@H]1CN(C)C(=O)Nc1ccc2c(c1)OCO2	inactive [at 42 µM]
COc1ccc(-c2cc(=O)oc3cc(OCC(=O)N[C@@H](Cc4c[nH]c5ccccc45)C(=O)O)ccc23)cc1	inactive
O=S(=O)(ON(c1ccccc1)S(=O)(=O)c1ccccc1)c1ccccc1	inactive
O=C(Cc1cccnc1)N[C@H]1CC[C@H](CCn2cc(-c3ccccc3F)nn2)O[C@H]1CO	inactive

Structure (SMILES)	outcome
CC(=O)Nc1ccc(S(=O)(=O)N(CCc2ccccc2)CC(=O)N/N=C/c2ccc(C(=O)O)cc2)cc1	inactive
CCCOc1ccc(NC(=O)CC2C(=O)N(C)C(=S)N2Cc2ccc3c(c2)OCO3)cc1 (stereo not given)	inactive
CC(C)NC(=O)N1C[C@@H]2[C@H](c3ccccc31)[C@H](CO)N2C(=O)c1ccccn1	inactive [at 42 µM]
O=C(N/N=C/c1ccc(OCc2ccccc2)cc1)c1ccc(O)cc1	inactive
C[C@@H]1CCCCO[C@@H](CN(C)Cc2ccncc2)[C@H](C)CN([C@H](C)CO)C(=O)c2cc(NC(=O)Cc3ccccc3)ccc2O1	inactive
Cc1cccc(S(=O)(=O)N2C[C@@H](O)COC[C@H]3O[C@H](CC(=O)Nc4ccc(-c5ccccc5)cc4)CC[C@@H]32)c1	inactive [at 42 µM]
CN1C(=O)c2cccc3c(N)ccc(c23)C1=O	inactive
CN1C(=O)c2cc(NC(=O)c3cccc(F)c3)ccc2OC[C@@H]2O[C@H](CC(=O)N3CCc4ccccc4C3)CC[C@@H]21	inactive
COc1ccccc1C(=O)NNC(=O)c1ccc(NC(=O)c2ccccc2)cc1	inactive
C[C@@H]1CN([C@H](C)CO)S(=O)(=O)c2ccc(-c3ccncc3)cc2O[C@@H]1CN(C)C(=O)Nc1ccc(C(F)(F)F)cc1	inactive
Cc1c(CCO)sc[n+]1CC(=O)OC12CC3CC(CC(C3)C1)C2	inactive
COc1ccc(-c2ccc([C@H]3[C@H]4CN(C(=O)c5ccc6c(c5)OCO6)CCCCN4[C@H]3CO)cc2)cc1	inactive [at 42 µM]
CC(=O)N1c2ccc(S(=O)(=O)N3CCC(C(=O)NCc4ccc(F)cc4)CC3)cc2CC1C (stereo not given)	inactive
CC(C)NC(=O)N(C)C[C@@H]1Oc2c(NC(=O)c3nc4ccccc4s3)cccc2C(=O)N([C@H](C)CO)C[C@H]1C	inactive [at 42 µM]
CCCCN1CC(N2CCN(Cc3cccc(C)c3)CC2)CS1(=O)=O (stereo not given)	inactive
Cc1ccc(NC(=O)O/N=C/c2cccc([N+](=O)[O-])c2)cc1	inactive
CC(=O)NC[C@@H]1[C@@H](c2ccccc2)[C@@H](CO)N1C(=O)Cc1cccnc1	inactive [at 42 µM]
O=C(COc1ccc([N+](=O)[O-])cc1)Nc1cccc(C(=O)Nc2ccccc2C(=O)O)c1	inactive
CC(C)(C)N1C(=O)c2c(C(=O)OCc3ccccc3)[nH]c(-c3ccccc3)c2C1=O	inactive
COc1cc(NC(=O)c2ccc3c(c2)OCO3)ccc1NC(=O)c1cccs1	inactive
O=C(C[C@H]1C[C@@H]2c3cc(NC(=O)Nc4ccc(C(F)(F)F)cc4)ccc3O[C@@H]2[C@@H](CO)O1)NCC1CC1	inactive [at 10 µM]
CNC[C@@H]1Oc2ccc(NC(=O)C3CCCCC3)cc2C(=O)N([C@@H](C)CO)C[C@H]1C	inactive
COCC(=O)Nc1ccc2c(c1)OC[C@H](C)N(C)C[C@@H](C)[C@@H](OC)CN(C)C2=O	inactive [at 42 µM]
O=C(N/N=C/c1c[nH]c2ccccc12)c1cc2ccccc2o1	inactive
Cc1ccc(S(=O)(=O)NCCC(=O)Nc2ccc(C)c(Cl)c2)cc1C	inactive
